Data as given in the supplement of paper PMC10849652.
Of roughly 7,900 targets only a part is listed; those with a hit were picked by preference. About 0.6% of all pairs of compound and target were hits.

Legend:
Test in all cases: log2 fold change, soluble protein after heating vs DMSO (PISA); higher = thermal stabilisation; K562 cells, 10 uM, 30 min; active = over 0.2 and 3.5 SD of the protein, either way, in both replicates (recomputed)
[1] = compound: CC[C@@H]1C(=O)N(C)c2cnc(Nc3ccc(C(=O)NC4CCN(C)CC4)cc3OC)nc2N1C1CCCC1
Summary of the method: (§1)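 K562 cells (2×10^6 cells/mL) were treated with 10 μM compound for 30 min, and aliquots were heated for 3 min over 48°C-58°C. Pooled aliquots were extracted in PBS with 0.5% NP-40 at 4°C, and the supernatant after 21,000xg for 90 min was measured by TMTpro 16plex LC-MS/MS with channel sums equalised. Reported thermal stability, relative to control samples and from duplicates, is a log2 fold change.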

volasertib = compound: CC[C@@H]1C(=O)N(C)c2cnc(Nc3ccc(C(=O)N[C@H]4CC[C@H](N5CCN(CC6CC6)CC5)CC4)cc3OC)nc2N1C(C)C [volasertib]
Summary of the method: as §1

[2] = compound: CC[C@H](C)N1C=C(C2=C(C=C(C=C21)C3=CN=C(C=C3)N4CCNCC4)C(=O)NCC5=C(C=C(NC5=O)C)C)C
Summary of the method: as §1

epoxomicin = compound: CC[C@H](C)[C@@H](C(=O)N[C@@H]([C@@H](C)O)C(=O)N[C@@H](CC(C)C)C(=O)[C@]1(CO1)C)NC(=O)[C@H]([C@@H](C)CC)N(C)C(=O)C [epoxomicin]
Summary of the method: as §1

[3] = compound: CCn1c(C(=O)N(C2CC2)C2CC2)cc2c3c(ncn3C)c(Nc3cc(C)n(C)n3)nc21
Summary of the method: as §1

[4] = compound: CCn1cc(-c2ccnc3[nH]c(-c4cccc(CN(C)C)c4)cc23)c(-c2ccc(NC(=O)N(C)C)cc2)n1
Summary of the method: as §1

[5] = compound: CN(C)CC(=O)Nc1ccc2[nH]c(=O)c3ccccc3c2c1
Summary of the method: as §1

rosiglitazone = compound: CN(CCOC1=CC=C(C=C1)C[C@H]2C(=O)NC(=O)S2)C3=CC=CC=N3 (racemic) [rosiglitazone]
Summary of the method: as §1

[6] = compound: CN1C2=C(C3=C1C(=O)N(N=C3)CC4=CC(=CC=C4)N)SC(=C2)S(=O)C
Summary of the method: as §1

[7] = compound: CN1CCC(CNc2ccc3ncc(-c4cccc(OC(F)(F)F)c4)n3n2)CC1
Summary of the method: as §1

saracatinib = compound: CN1CCN(CCOc2cc(OC3CCOCC3)c3c(Nc4c(Cl)ccc5c4OCO5)ncnc3c2)CC1 [saracatinib]
Summary of the method: as §1

sotrastaurin = compound: CN1CCN(c2nc(C3=C(c4c[nH]c5ccccc45)C(=O)NC3=O)c3ccccc3n2)CC1 [sotrastaurin]
Summary of the method: as §1

alvocidib = compound: CN1CC[C@H](c2c(O)cc(O)c3c(=O)cc(-c4ccccc4Cl)oc23)[C@H](O)C1 [alvocidib]
Summary of the method: as §1

Tubastatin A = compound: CN1CCc2c(c3ccccc3n2Cc2ccc(C(=O)NO)cc2)C1 [Tubastatin A]
Summary of the method: as §1

[8] = compound: CNC(=O)C1=CC=CC=C1NC2=NC(=NC=C2Cl)NC3=C(C=C(C=C3)N4CCOCC4)OC
Summary of the method: as §1

defactinib = compound: CNC(=O)c1ccc(Nc2ncc(C(F)(F)F)c(NCc3nccnc3N(C)S(C)(=O)=O)n2)cc1 [defactinib]
Summary of the method: as §1

rucaparib = compound: CNCc1ccc(-c2[nH]c3cc(F)cc4c3c2CCNC4=O)cc1 [rucaparib]
Summary of the method: as §1

[9] = compound: CNc1nc(-c2ccc3c(N)n[nH]c3c2)cc(N2C[C@@H](C(=O)NC3CCCCC3)CC[C@H]2C)n1
Summary of the method: as §1

encorafenib = compound: COC(=O)N[C@@H](C)CNc1nccc(-c2cn(C(C)C)nc2-c2cc(Cl)cc(NS(C)(=O)=O)c2F)n1 [encorafenib]
Summary of the method: as §1

[10] = compound: COC(=O)[C@H](CCSC)NC(=O)C1=C(C=C(C=C1)NC[C@H](CS)N)C2=CC=CC=C2
Summary of the method: as §1

Measured: log2 fold change

CDKN2AIP (UniProt Q9NXV6)
Sequence of UniProt Q9NXV6 (Q9NXV6 whole entry, looked up): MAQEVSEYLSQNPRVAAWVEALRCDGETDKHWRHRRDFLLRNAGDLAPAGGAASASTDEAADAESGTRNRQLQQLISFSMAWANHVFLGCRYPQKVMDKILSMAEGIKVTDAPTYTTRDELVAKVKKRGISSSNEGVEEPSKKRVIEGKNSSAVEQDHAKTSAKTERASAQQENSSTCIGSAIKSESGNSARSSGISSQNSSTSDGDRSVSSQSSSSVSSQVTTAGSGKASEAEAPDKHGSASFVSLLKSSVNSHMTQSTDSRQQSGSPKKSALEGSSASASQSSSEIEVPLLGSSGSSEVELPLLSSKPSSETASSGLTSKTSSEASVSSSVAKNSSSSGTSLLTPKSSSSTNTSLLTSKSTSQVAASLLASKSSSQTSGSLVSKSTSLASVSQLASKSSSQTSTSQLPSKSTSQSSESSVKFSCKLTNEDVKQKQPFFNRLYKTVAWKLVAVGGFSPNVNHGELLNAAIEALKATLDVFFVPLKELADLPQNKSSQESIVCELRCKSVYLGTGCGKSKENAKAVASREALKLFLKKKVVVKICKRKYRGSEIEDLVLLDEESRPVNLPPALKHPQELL
inactive: [1] 0.096 | volasertib 0.057 | [2] -0.001 | epoxomicin 0.095 | [3] -0.017 | [4] 0.008 | [5] 0.046 | rosiglitazone 0.025 | [6] 0.03 | [7] 0.094 | saracatinib 0.057 | sotrastaurin 0.023 | alvocidib 0.018 | Tubastatin A 0.013 | [8] 0.052 | defactinib 0.055 | rucaparib -0.055 | [9] 0.033 | encorafenib 0.02 | [10] -0.029

CLASP2 isoform 3 (UniProt O75122)
active: volasertib -0.326 | [7] -0.227
inactive: [1] -0.175 | [2] 0.054 | epoxomicin 0.034 | [3] -0.087 | [4] -0.024 | [5] 0.051 | rosiglitazone 0.038 | [6] 0 | saracatinib -0.073 | sotrastaurin -0.232 | alvocidib -0.132 | Tubastatin A 0.016 | [8] -0.041 | defactinib -0.1 | rucaparib 0.015 | [9] 0.035 | encorafenib 0.084 | [10] -0.043

CHD4 isoform 2 (UniProt Q14839)
Sequence of UniProt Q14839 (Q14839 whole entry, looked up): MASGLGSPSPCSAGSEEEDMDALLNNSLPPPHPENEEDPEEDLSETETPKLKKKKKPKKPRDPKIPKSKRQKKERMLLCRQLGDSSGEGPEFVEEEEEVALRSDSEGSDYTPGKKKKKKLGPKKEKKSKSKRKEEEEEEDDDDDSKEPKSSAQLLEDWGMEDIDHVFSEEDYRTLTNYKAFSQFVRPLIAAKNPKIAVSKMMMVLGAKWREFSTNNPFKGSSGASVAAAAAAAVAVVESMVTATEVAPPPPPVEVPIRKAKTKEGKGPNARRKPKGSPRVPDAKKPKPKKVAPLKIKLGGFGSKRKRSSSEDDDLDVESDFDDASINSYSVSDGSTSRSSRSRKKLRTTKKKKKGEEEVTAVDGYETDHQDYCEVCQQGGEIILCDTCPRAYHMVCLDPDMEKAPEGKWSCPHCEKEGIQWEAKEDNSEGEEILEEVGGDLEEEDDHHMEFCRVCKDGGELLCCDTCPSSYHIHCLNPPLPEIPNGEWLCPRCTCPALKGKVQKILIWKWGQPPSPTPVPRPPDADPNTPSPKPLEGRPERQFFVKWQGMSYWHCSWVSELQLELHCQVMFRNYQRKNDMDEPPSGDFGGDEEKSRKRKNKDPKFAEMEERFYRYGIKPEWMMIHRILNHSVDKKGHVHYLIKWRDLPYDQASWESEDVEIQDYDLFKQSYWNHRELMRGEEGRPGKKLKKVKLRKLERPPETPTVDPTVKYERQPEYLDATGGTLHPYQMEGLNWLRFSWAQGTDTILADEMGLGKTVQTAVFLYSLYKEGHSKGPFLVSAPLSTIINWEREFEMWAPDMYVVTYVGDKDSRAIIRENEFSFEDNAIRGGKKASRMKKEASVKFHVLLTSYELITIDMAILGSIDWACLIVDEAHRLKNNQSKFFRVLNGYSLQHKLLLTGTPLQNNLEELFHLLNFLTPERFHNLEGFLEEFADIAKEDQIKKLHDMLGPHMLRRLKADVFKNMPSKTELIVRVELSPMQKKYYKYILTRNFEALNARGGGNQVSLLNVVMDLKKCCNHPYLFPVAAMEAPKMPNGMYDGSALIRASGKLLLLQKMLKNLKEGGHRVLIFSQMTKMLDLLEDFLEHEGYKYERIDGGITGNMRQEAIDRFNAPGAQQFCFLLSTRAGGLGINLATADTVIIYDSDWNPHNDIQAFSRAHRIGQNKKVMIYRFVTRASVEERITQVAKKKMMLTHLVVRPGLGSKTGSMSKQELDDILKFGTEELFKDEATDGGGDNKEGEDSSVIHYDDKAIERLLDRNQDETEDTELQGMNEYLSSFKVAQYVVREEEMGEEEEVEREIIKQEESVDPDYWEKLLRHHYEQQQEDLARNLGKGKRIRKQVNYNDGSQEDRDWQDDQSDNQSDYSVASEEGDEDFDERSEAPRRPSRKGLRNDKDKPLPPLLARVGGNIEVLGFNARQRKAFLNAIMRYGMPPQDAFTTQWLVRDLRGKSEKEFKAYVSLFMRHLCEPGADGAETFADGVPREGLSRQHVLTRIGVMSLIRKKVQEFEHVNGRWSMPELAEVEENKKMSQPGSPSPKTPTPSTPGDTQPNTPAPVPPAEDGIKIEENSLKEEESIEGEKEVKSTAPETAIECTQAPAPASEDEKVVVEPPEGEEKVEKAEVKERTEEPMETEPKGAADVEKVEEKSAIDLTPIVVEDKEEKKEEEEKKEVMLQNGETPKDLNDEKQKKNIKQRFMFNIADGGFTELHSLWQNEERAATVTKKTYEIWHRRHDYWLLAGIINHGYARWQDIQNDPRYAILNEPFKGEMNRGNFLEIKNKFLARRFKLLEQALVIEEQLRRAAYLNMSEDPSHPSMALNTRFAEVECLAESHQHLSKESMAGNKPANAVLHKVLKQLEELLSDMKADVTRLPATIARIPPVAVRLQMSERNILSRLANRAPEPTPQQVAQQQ
inactive: [1] -0.124 | volasertib -0.382 | [2] 0.158 | epoxomicin 0.069 | [3] -0.051 | [4] 0.098 | [5] 0.048 | rosiglitazone 0.058 | [6] 0.1 | [7] -0.073 | saracatinib -0.006 | sotrastaurin -0.25 | alvocidib -0.135 | Tubastatin A 0.03 | [8] 0 | defactinib -0.247 | rucaparib 0.043 | [9] 0.041 | encorafenib 0.133 | [10] 0.017

COX7B (UniProt P24311)
Sequence of UniProt P24311 (P24311 whole entry, looked up): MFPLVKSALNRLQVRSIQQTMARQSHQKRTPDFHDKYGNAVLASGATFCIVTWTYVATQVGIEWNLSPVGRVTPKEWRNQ
inactive: [1] -0.011 | volasertib 0.024 | [2] -0.052 | epoxomicin 0.023 | [3] 0.065 | [4] -0.035 | [5] 0.04 | rosiglitazone -0.033 | [6] 0.015 | saracatinib 0.174 | sotrastaurin 0.058 | alvocidib 0.026 | Tubastatin A -0.087 | [8] 0.059 | defactinib 0 | rucaparib -0.02 | [9] -0.049 | encorafenib -0.036 | [10] -0.073
active: [7] 0.323

CDK11B (UniProt P21127)
Sequence of UniProt P21127 (P21127 whole entry, looked up): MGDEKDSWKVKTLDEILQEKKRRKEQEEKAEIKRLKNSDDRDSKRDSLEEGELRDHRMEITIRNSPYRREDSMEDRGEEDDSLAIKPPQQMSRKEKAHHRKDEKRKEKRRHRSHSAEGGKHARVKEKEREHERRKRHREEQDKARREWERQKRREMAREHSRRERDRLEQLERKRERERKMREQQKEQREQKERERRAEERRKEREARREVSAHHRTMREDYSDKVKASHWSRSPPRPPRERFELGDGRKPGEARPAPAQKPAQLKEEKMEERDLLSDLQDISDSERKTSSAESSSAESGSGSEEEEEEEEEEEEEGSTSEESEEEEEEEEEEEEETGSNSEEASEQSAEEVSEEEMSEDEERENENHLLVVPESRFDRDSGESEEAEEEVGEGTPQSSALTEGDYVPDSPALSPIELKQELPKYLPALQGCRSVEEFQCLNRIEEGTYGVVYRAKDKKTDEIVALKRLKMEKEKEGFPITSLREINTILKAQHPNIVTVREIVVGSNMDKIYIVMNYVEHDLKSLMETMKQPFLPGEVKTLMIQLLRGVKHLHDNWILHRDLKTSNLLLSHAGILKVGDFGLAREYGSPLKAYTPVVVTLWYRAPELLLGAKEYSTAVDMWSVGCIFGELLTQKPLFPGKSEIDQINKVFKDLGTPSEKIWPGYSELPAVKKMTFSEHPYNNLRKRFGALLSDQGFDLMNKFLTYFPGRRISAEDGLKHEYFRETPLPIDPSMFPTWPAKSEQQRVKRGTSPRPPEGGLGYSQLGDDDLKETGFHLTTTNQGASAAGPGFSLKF
inactive: [1] 0.087 | volasertib 0.047 | [2] 0.028 | epoxomicin -0.072 | [3] -0.07 | [4] -0.01 | [5] -0.107 | rosiglitazone 0.004 | [6] 0.005 | [7] 0.094 | saracatinib -0.039 | sotrastaurin 0.035 | alvocidib 0.157 | Tubastatin A 0.137 | [8] -0.098 | defactinib -0.162 | rucaparib -0.323 | [9] -0.052 | encorafenib 0.077 | [10] -0.039

CPSF7 isoform 3 (UniProt Q8N684)
Sequence of UniProt Q8N684 (Q8N684 whole entry, looked up): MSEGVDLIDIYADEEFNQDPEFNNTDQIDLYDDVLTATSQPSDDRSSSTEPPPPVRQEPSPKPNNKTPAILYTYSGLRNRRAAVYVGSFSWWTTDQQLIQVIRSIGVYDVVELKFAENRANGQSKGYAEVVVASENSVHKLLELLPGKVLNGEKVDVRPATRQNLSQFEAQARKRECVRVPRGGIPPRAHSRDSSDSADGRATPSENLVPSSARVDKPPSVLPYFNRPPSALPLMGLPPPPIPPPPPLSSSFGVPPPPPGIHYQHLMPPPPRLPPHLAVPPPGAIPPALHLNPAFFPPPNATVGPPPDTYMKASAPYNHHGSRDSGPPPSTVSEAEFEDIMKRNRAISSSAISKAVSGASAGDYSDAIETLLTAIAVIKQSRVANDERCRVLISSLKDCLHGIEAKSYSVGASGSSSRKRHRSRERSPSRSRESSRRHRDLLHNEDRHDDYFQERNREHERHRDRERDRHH
inactive: [1] 0.077 | volasertib 0.039 | [2] 0.053 | epoxomicin -0.042 | [3] 0.004 | [4] -0.015 | [5] -0.014 | rosiglitazone -0.029 | [6] -0.001 | [7] 0.006 | saracatinib 0.006 | sotrastaurin 0.026 | alvocidib -0.018 | Tubastatin A 0.032 | [8] -0.071 | defactinib 0.014 | rucaparib 0.033 | [9] -0.014 | encorafenib -0.014 | [10] -0.044

CAD (UniProt P27708)
inactive: [1] 0.006 | volasertib 0.009 | [2] 0.019 | epoxomicin 0.034 | [3] -0.169 | [4] -0.08 | [5] 0.022 | rosiglitazone 0.032 | [6] -0.028 | saracatinib -0.112 | sotrastaurin 0.022 | alvocidib 0.076 | Tubastatin A -0.044 | [8] -0.211 | defactinib 0.097 | rucaparib 0.132 | [9] 0.052 | encorafenib 0.052 | [10] -0.051
active: [7] -0.458

CALCOCO2 isoform 4 (UniProt Q13137)
inactive: [2] -0.024 | epoxomicin 0.035 | [3] 0.089 | [4] 0.059 | [5] 0.01 | rosiglitazone 0 | [6] 0.055 | [7] -0.149 | saracatinib -0.03 | sotrastaurin -0.127 | alvocidib 0.033 | Tubastatin A 0.037 | [8] 0.012 | defactinib 0.017 | rucaparib -0.044 | [9] -0.034 | encorafenib 0.076 | [10] 0.021
active: [1] -0.634 | volasertib -0.471

CDK6 (UniProt Q00534)
inactive: [1] -0.027 | volasertib -0.03 | [2] 0.007 | epoxomicin 0.088 | [3] 0.043 | [4] 0.014 | [5] 0.007 | rosiglitazone 0.011 | [6] 0.062 | [7] -0.1 | saracatinib 0.002 | sotrastaurin -0.005 | alvocidib 0.01 | Tubastatin A 0.022 | [8] 0.016 | defactinib -0.029 | rucaparib 0.065 | [9] -0.02 | encorafenib 0.011 | [10] 0.004

CHERP (UniProt Q8IWX8)
Sequence of UniProt Q8IWX8 (Q8IWX8 whole entry, looked up): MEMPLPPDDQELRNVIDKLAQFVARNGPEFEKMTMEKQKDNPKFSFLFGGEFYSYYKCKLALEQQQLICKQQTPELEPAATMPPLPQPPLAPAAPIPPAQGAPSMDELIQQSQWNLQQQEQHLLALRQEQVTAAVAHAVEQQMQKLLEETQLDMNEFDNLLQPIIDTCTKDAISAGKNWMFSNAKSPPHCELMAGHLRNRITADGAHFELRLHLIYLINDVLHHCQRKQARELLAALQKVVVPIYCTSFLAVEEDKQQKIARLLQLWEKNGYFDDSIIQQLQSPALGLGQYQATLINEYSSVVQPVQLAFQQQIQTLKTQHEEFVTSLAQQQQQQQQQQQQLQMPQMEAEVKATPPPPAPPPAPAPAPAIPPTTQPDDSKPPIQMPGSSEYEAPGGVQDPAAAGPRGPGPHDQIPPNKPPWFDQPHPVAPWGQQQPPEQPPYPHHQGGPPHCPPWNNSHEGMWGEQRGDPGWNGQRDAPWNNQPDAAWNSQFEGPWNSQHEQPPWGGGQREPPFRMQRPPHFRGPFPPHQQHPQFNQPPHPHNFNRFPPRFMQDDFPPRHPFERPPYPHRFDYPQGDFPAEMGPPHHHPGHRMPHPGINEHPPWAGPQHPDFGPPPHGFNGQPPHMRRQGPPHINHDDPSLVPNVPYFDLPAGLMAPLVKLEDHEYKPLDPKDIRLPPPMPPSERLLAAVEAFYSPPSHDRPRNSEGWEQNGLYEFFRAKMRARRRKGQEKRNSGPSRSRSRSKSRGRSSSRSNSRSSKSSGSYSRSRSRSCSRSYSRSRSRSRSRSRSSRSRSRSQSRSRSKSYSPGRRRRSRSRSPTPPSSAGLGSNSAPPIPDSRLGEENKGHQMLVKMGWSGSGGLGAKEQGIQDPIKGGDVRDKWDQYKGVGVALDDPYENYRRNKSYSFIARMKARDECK
inactive: [1] -0.162 | [2] -0.014 | epoxomicin 0.064 | [3] -0.024 | [4] 0.022 | [5] 0.041 | rosiglitazone -0.004 | [6] 0.102 | [7] -0.05 | saracatinib 0.045 | sotrastaurin -0.167 | alvocidib -0.143 | Tubastatin A 0.119 | [8] -0.006 | defactinib -0.29 | rucaparib 0.022 | [9] -0.046 | encorafenib 0.058 | [10] 0.002
active: volasertib -0.888

CHCHD4 isoform 2 (UniProt Q8N4Q1)
Sequence of UniProt Q8N4Q1 (Q8N4Q1 whole entry, looked up): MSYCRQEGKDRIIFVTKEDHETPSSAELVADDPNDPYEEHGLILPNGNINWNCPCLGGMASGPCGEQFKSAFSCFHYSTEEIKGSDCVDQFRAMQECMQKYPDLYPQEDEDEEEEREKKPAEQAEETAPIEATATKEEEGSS
inactive: [1] -0.009 | volasertib -0.125 | [2] -0.096 | epoxomicin -0.186 | [3] -0.034 | [4] 0.231 | [5] -0.023 | rosiglitazone -0.007 | [6] -0.107 | saracatinib 0.277 | sotrastaurin 0.003 | alvocidib -0.14 | Tubastatin A 0.061 | [8] 0.199 | defactinib -0.049 | rucaparib -0.007 | [9] 0.202 | encorafenib -0.046 | [10] -0.034
active: [7] 0.795

CDC123 (UniProt O75794)
inactive: [1] 0.06 | volasertib -0.002 | [2] 0.07 | epoxomicin 0.137 | [3] -0.012 | [4] -0.021 | [5] 0.015 | rosiglitazone 0.034 | [6] -0.009 | [7] -0.1 | saracatinib -0.039 | sotrastaurin 0.073 | alvocidib -0.033 | Tubastatin A 0.075 | [8] -0.043 | defactinib 0.008 | rucaparib -0.017 | [9] -0.041 | encorafenib 0.052 | [10] -0.032

CHCHD1 (UniProt Q96BP2)
inactive: [1] -0.054 | volasertib -0.32 | [2] -0.001 | epoxomicin -0.026 | [3] -0.028 | [4] -0.009 | [5] 0.02 | rosiglitazone 0.035 | [6] 0.033 | [7] -0.191 | saracatinib -0.069 | sotrastaurin 0.059 | alvocidib 0.009 | Tubastatin A -0.025 | [8] 0.132 | defactinib 0.017 | rucaparib 0.114 | [9] 0.04 | encorafenib -0.037 | [10] -0.024

CASC3 (UniProt O15234)
active: alvocidib 0.6
inactive: [1] 0.303 | volasertib 0.272 | [2] -0.068 | epoxomicin -0.058 | [3] 0.016 | [4] 0.087 | [5] -0.081 | rosiglitazone 0.015 | [6] 0.102 | [7] 0.02 | saracatinib -0.015 | sotrastaurin 0.067 | Tubastatin A -0.06 | [8] 0.021 | defactinib 0.323 | rucaparib 0.158 | [9] -0.126 | encorafenib -0.089 | [10] 0.073

C9orf64 (UniProt Q5T6V5)
active: [7] -0.396 | rucaparib 0.377
inactive: [1] -0.066 | volasertib -0.309 | [2] 0.103 | epoxomicin -0.004 | [3] -0.094 | [4] -0.149 | [5] 0.075 | rosiglitazone 0.119 | [6] -0.007 | saracatinib -0.053 | sotrastaurin -0.124 | alvocidib -0.177 | Tubastatin A 0.036 | [8] -0.04 | defactinib -0.067 | [9] -0.018 | encorafenib 0.047 | [10] 0.016

CNOT4 isoform 6 (UniProt O95628)
inactive: [1] -0.008 | volasertib -0.109 | [2] 0.031 | epoxomicin 0.006 | [3] 0.007 | [4] -0.056 | [5] 0.003 | rosiglitazone 0.036 | [6] 0.028 | [7] -0.095 | saracatinib 0 | sotrastaurin 0.003 | alvocidib -0.095 | Tubastatin A -0.003 | [8] -0.014 | defactinib -0.03 | rucaparib -0.044 | [9] -0.07 | encorafenib -0.023 | [10] -0.015
